Records with an inconclusive call do not appear. Activity calls are given as the source filed them. Calls follow the shape of the dose curve; as a rule, active = well fitted curve in either direction with a large enough effect (not every such curve was filed as active); inconclusive = small, poorly fitted or top-dose-only effect, or another doubt; inactive = flat fitted curve, though single readings scatter.
% is scaled to controls: 0 for no effect and ±100 for the full control effect.

This test is described as follows: NFAT Signaling Pathway (AID 444).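 Also: carbachol stimulus at about its EC50 of 1 µM final.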 The following applies: Jurkat NFAT-bla M1, carbachol, beta-lactamase ratio, 5 h; at 7.69 µM (top of the series) unless noted. An outline of the steps: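 Read-out: CCF4 FRET ratio (460 nm/530 nm) after 1 h RT dye loading, used for %activity and AC50 from titration series. Cells: Jurkat NFAT-β-lactamase/M1 line, treated with compound plus 1 uM carbachol for 5 h, 37 °C.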
With `COc1ccc(Oc2ncc3nc(-c4cc(F)cc(F)c4)c(=O)n(C4CC4)c3n2)cc1`, the activity change, negative = inhibition was -5.46% (inactive).
With `O=c1c(-c2ccccc2)nc2cnc(Oc3ccccc3)nc2n1C[C@H]1CCCO1`, the activity change, negative = inhibition was 4.49% (inactive).
Take `COc1ccccc1-c1nccc(N2CCN(C)CC2)n1`: the activity change, negative = inhibition is -18.8% (inactive).
As for `Cc1nc2cnc(N3CCN(C)CC3)nc2n(CCc2ccccc2)c1=O`, the figure is -16.9% (inactive); as for `O=c1c(CCc2ccccc2)nc2cnc(Oc3ccccc3)nc2n1C1CC1`, -5.31% (inactive); as for `CCNc1ncc2ncc(=O)n(Cc3ccc(F)cc3)c2n1`, 3% (inactive).
The same measure for `c1ccc(CNc2nc(-c3cccnc3)nc3ccccc23)cc1`: -17.2% (inactive); for `COc1cccc(Cn2c(=O)cnc3cnc(Nc4cccc(OC)c4)nc32)c1`: 15.4% (inactive); for `COc1cccc(-c2ccc3ncnc(NCc4cnc(C)cn4)c3c2)c1`: 27.1% (inactive).
Consider `Cn1c(=O)c(-c2ccccc2)nc2cnc(N3CCOCC3)nc21`, for which the activity change, negative = inhibition is 3.19% (inactive).
The same measure for `CN1CCN(c2ncc3nc(-c4cn(C)c5ccccc45)c(=O)n(C[C@H]4CCCO4)c3n2)CC1`: 3.64% (inactive); for `COc1cccc(-c2nc(NC3CC3)c3ccccc3n2)c1`: 1.07% (inactive); for `COc1ccc2[nH]cc(CCNc3ncnc4ccc(-c5ccoc5)cc34)c2c1`: 0.633% (inactive).
As for `O=c1c(-c2cccc(F)c2)nc2cncnc2n1Cc1ccc(F)cc1`, the figure is -4.79% (inactive); as for `COc1ccccc1CNc1ncnc2ccc(-c3cccc(NS(C)(=O)=O)c3)cc12`, 24.7% (inactive).

For the origin of these results see PubChem BioAssay (NCATS).
